Measurements taken from PubChem BioAssay AID779 (Sanford-Burnham Center for Chemical Genomics, 2007).
Active and inactive are the calls of the source. The rule behind the calls is not given here.

test: PLAP enzyme activity inhibition – biochemical, colorimetric, counter-screen, dose response (AID 779); conditions: colorimetric OD read-out

Which IC50 does the source give for O=C(Nc1cccc2c1CCCC2)c1cc([N+](=O)[O-])ccc1Cl here?
The IC50 was > 50 µM (inactive).

With CCSC1=N/C(=C\c2ccc(-c3ccccc3[N+](=O)[O-])o2)C(=O)S1 as the molecule, how does the IC50 read?
The IC50 was > 50 µM (inactive).

For Cc1nn(-c2ccccc2)c2c1C(c1cccnc1)N1C=C(S(=O)(=O)N3CCCCC3)C=CC1=N2 (centres undefined), which IC50 is on record?
Its IC50 is > 50 µM (inactive).

For O=C1/C(=C\c2ccc(-c3ccccc3Cl)o2)SC(=S)N1CC1CCCO1 (centres undefined), which IC50 is on record?
Its IC50 is > 50 µM (inactive).

With CCCCCCOC(=O)C(C#N)c1nc2ccccc2nc1N1CCN(CC)CC1 (centres undefined) as the molecule, how does the IC50 read?
The IC50 was > 50 µM (inactive).

With CC1Cc2ccccc2N1Cc1nc2cc(C(F)(F)F)ccc2c(=O)[nH]1 (centres undefined) as the molecule, how does the IC50 read?
Its IC50 is > 50 µM (inactive).

Which IC50 does the source give for COc1ccc(Cc2nnc(NC(=O)Cc3cccs3)s2)cc1 here?
The IC50 was > 50 µM (inactive).

Which IC50 does the source give for CCC(C)COC(=O)C(C#N)c1nc2ccccc2nc1N1CCCCC1 (centres undefined) here?
Its IC50 is > 50 µM (inactive).

Which IC50 does the source give for CCOc1ccc(S(=O)(=O)N(CC(=O)N/N=C/c2ccc(-c3ccc([N+](=O)[O-])cc3)o2)c2ccccc2)cc1 here?
The IC50 was > 50 µM (inactive).

Which IC50 does the source give for O=C(NCCc1ccccc1)c1ccc2nc(-c3ccco3)c(-c3ccco3)nc2c1 here?
Its IC50 is > 50 µM (inactive).

With Fc1ccc(-c2cc3nc4c(c(N5CCOCC5)n3n2)CCCC4)cc1 as the molecule, how does the IC50 read?
The IC50 was > 50 µM (inactive).

With COC(=O)CSc1nc(-c2ccccc2)cc(-c2ccco2)c1C#N as the molecule, how does the IC50 read?
Its IC50 is > 50 µM (inactive).

Which IC50 does the source give for Cc1cc(C)c2nc(N3CCCN(C(=O)c4ccco4)CC3)c(C#N)cc2c1 here?
Its IC50 is > 50 µM (inactive).

For Cc1ccccc1C(=O)c1cccn1CC(=O)NCC1CCCO1 (centres undefined), which IC50 is on record?
The IC50 was > 50 µM (inactive).
